Test results as given in ChEMBL document CHEMBL3988442, “University of Dundee, Small-Polar-MMV Screening Library” (2021).
Entries with a potency or affinity are not part of this list.

target: T1, Ubiquitin-activating enzyme e1, putative (Leishmania donovani (strain BPK282A1)) (UniProt E9BSI1); assay: Leishmania donovani Ubiquitin Activating Enzyme (LdE1); type: functional; design: scale not given: direction of the effect not stated beside the values; conditions: 30 µM
T1 sequence (whole entry): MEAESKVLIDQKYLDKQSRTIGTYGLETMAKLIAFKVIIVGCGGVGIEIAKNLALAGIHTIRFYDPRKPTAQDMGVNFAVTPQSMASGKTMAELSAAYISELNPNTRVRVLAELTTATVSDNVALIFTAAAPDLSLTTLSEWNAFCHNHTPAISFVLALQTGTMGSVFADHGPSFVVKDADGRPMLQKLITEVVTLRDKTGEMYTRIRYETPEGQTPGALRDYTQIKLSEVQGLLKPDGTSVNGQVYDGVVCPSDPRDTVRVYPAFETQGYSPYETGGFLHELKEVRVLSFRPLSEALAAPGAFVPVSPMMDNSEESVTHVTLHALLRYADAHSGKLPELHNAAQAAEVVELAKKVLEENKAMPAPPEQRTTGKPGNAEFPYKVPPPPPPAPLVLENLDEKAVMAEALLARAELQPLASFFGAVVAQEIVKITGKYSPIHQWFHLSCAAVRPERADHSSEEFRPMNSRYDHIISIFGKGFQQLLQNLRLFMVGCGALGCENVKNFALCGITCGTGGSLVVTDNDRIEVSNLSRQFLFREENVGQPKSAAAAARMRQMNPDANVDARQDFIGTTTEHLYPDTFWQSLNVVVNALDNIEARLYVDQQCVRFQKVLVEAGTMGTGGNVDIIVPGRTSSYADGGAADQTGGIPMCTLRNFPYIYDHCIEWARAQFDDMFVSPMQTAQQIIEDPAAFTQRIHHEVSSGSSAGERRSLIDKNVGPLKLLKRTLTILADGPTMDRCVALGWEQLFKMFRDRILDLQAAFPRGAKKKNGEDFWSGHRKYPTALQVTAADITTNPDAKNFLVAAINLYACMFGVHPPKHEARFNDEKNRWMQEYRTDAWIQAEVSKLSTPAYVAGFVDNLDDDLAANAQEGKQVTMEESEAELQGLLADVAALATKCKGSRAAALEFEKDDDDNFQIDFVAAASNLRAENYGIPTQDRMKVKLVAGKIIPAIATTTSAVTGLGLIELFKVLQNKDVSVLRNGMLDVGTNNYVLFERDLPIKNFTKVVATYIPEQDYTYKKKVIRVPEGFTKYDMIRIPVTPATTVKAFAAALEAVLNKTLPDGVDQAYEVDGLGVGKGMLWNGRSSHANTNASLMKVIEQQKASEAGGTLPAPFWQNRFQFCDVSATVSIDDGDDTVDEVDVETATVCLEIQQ

Row | Structure (SMILES) | Percent Effect [%]
1 | Cc1ncsc1C(=O)N(C)CCc1ccncc1 | 2.63
2 | O=C(O)c1ccc(F)c(S(=O)(=O)Nc2c(F)cccc2-n2cccn2)c1 | 2.67
3 | Cn1cnc2c1C(COCc1cccnc1)N(Cc1ccccn1)CC2 (centres undefined) | 8
4 | Cc1cc(CN2CCCC(C)(CO)C2)ccc1F (centres undefined) | 5.41
5 | CCS(=O)(=O)CC(=O)NC(c1ccc(F)cc1)C1CCCC1 (centres undefined) | 0
6 | O=C(Nc1cccc(CN2CCOC2=O)c1)N1CCOCC1 | 1.39
7 | CC(C)c1cc(NC(=O)c2ccc(C(=O)NC(C)(C)C)cc2)[nH]n1 | 23.4
8 | CN(C)C(=O)CN1CCCCC1c1nc(N)ncc1-c1cccc(F)c1 (centres undefined) | 21.3
9 | CCN1CC(C(=O)NC(C)(C)CC(C)(C)C)CC1=O (centres undefined) | 10.8
10 | CC(C)CS(=O)(=O)CC(=O)N(C)Cc1ccc(OC(F)F)cc1 | 2.7
11 | Cc1ccc(C(=O)Nc2cn[nH]c2)cn1 | 13.2
12 | CSc1nccn1-c1cccc(C(=O)NCc2nnc(C)n2C)c1 | 13.2
13 | CN(Cc1cnn(C)c1)C(=O)Cn1c(CS(C)(=O)=O)nc2ccccc21 | 10.5
14 | CC1CN(Cc2nccn2C)CCN1c1ccc2nncn2n1 (centres undefined) | 10.4
15 | O=C(CCn1cccn1)N1CCN(CC(F)F)CC1 | 16.2
16 | Cc1noc(C(C)C)c1C(=O)N1CCCN(Cc2cscn2)CC1 | 18.2
17 | CS(=O)(=O)CCNC(=O)C1(c2cccc(Cl)c2)CCCCC1 | -1.39
18 | CCc1n[nH]c(C2CN(C(=O)c3ccsc3)CCO2)n1 (centres undefined) | 0
19 | CN(C)C(=O)N1C[C@@H]2CC[C@H](C1)N(C(=O)CCCn1cncn1)C2 | 2.7
20 | CN1CCN(C2CCN(CC(=O)NCC(F)(F)F)CC2)C1=O | 15.2

Row | Structure (SMILES) | Percent Effect [%]
21 | CN(C)S(=O)(=O)N1C[C@@H](Oc2ccccn2)[C@H]2OCCC[C@H]21 | 10.4
22 | Cc1ccc(CC(=O)N2Cc3nccn3CC(CN(C)C)C2)cc1 (centres undefined) | 11
23 | COc1cc(CNCc2ccnc(N3CCOCC3)c2)cc(Cl)c1OC | 16.2
24 | CC(C)(C)OC(=O)NC(C)(C)c1noc(CN2CCCCC2)n1 | 8
25 | Cc1cc(CC(=O)NCc2ccnc(OCC(F)(F)F)c2)no1 | -5.26
26 | Cc1nc(N2CCN(C(=O)C(C)(C)C)CC2)cc(-n2cnc(C)c2C)n1 | 10.4
27 | Cc1ccc(-c2noc(CN3CCOC(Cn4cncn4)C3)n2)cc1 (centres undefined) | -5.41
28 | Cc1nc(C)n(CC2CCCN2CC(=O)NCCc2ccccc2)n1 (centres undefined) | 0
29 | Cn1c(C2CC2)nc2c1CCN(CC(=O)Nc1nncs1)C2 | -2.6
30 | CCc1csc(C2CCCN(C(=O)C3=NN(CC)C(=O)CC3)C2)n1 (centres undefined) | 7.79
31 | Cc1nccc([C@H]2C[C@@H]3CCN(S(=O)(=O)N(C)C)C[C@H]3O2)n1 | 8.11
32 | CO[C@H]1CCN(c2ncccn2)[C@H]1Cc1ccccc1 | 2.6
33 | CNc1cc(N2CCCC2CNCc2ccc(Cl)o2)ncn1 (centres undefined) | 13.5
34 | O=C(O)C(c1ccc2c(c1)OCO2)N1CCC(C(=O)N2CCCC2)CC1 (centres undefined) | 0
35 | COc1ccc(CC(=O)N2CCCCC2Cn2cccn2)cc1OC (centres undefined) | 7.89
36 | COCC(c1cccc(C(F)(F)F)c1)N(C)C(=O)c1cc(C)no1 (centres undefined) | 13.2
37 | CNS(=O)(=O)CCCN1CCCC1c1cc(C)on1 (centres undefined) | 0
38 | Cc1cc(C)n(CC2CCCN2CC(=O)NC2CCOCC2)n1 (centres undefined) | 10.4
39 | Cc1cc(C)n(-c2ccc(CNCc3ccc(OC(C)C)cc3)cn2)n1 | 13.2
